Measurements: PubChem BioAssay (NCATS)
Several values for one entry are separate records, joined by “and”; a condition that tells them apart may be missing. Equal values may be shown once. Results filed as inconclusive are left out. Entries that show only a call come without a potency. Some compounds were tested as several samples or in several runs, with calls that do not always agree. A number with no mark means an inactive call. Activity calls are given as the source filed them. The call rests on the fitted dose curve; in most records, active means well fitted curve in the direction sought with a large enough effect; inconclusive means small, poorly fitted or top-dose-only effect, or another doubt; inactive means no such curve, though single readings can be large; an effect the other way counts as inactive or inconclusive.

Key:
[1] = Quantitative highthroughput screen to assess conditional lethalithy of NOMO1 cells grown in RPMI1640 with untreated serum (RPMI+s) (AID 1963876); further: nearly all actives have a fitted effect of over 35% in size
Outline: (§1)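 Each medium arm—HPLM with 10% dialyzed FBS, or RPMI1640 with 5 mM glucose and 10% untreated or dialyzed FBS—was screened against an 11-point, 3-fold compound titration for 48 h at 37 °C, with CellTiter-Glo luminescence as endpoint.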

[2] = Quantitative highthroughput screen to assess conditional lethalithy of NOMO1 cells grown in RPMI1640 with dialyzed fetal bovine serum (RPMI+ds) (AID 1963877); further: nearly all actives have a fitted effect of over 30% in size; on viability: series mostly up to about 46 µM
Outline: as §1

[3] = Quantitative highthroughput screen to assess conditional lethalithy of NOMO1 cells grown in Human Plasma-Like Medium with dialyzed fetal bovine serum (HPLM+ds) (AID 1963878); further: nearly all actives have a fitted effect of over 35% in size
Outline: as §1

[4] = Quantitative highthroughput screen to assess conditional lethalithy of P12 Ichikawa cells grown in RPMI1640 with dialyzed fetal bovine serum (RPMI+ds) (AID 1963880); conditions: Potency: P12-Ichikawa viability; further: nearly all actives have a fitted effect of over 35% in size
Outline: as §1

[5] = Quantitative highthroughput screen to assess conditional lethalithy of SEM cells grown in Human Plasma-Like Medium with dialyzed fetal bovine serum (HPLM+ds) (AID 1963882); further: nearly all actives have a fitted effect of over 35% in size; on viability: series mostly up to about 46 µM
Outline: as §1

[6] = Quantitative highthroughput screen to assess conditional lethalithy of SEM cells grown in RPMI1640 with unreated serum (RPMI+s) (AID 1963883); further: nearly all actives have a fitted effect of over 35% in size
Outline: as §1

[7] = Quantitative highthroughput screen to assess conditional lethalithy of SEM cells grown in RPMI1640 with dialyzed fetal bovine serum (RPMI+ds) (AID 1963884); further: nearly all actives have a fitted effect of over 35% in size; on viability: series mostly up to about 46 µM
Outline: as §1

[8] = Quantitative highthroughput screen to assess conditional lethalithy of P12 Ichikawa cells grown in RPMI1640 with untreated serum (RPMI+s) (AID 1963881); conditions: Potency: viability; further: nearly all actives have a fitted effect of over 35% in size; on viability: series mostly up to about 46 µM
Outline: as §1

[9] = Cellular viability qHTS for adrenocortical cancer (ACC) cell line SW-13 (AID 1963989); conditions: SW-13 ACC cells viability, CellTiter-Glo, 48 h; activity (max response): hits give low values; further: nearly all actives have a fitted effect of over 65% in size;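 on activity (max response): cells grown in serum-free medium with ITS supplement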
Outline: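 Luminescent ATP read-out (CellTiter-Glo, 20 min at room temperature) measured metabolically competent SW-13 cells after 48 h compound treatment. Final concentrations spanned up to 46 uM; bortezomib served as positive control.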

[10] = Cellular viability qHTS for adrenocortical cancer (ACC) cell line NCI-H295R (AID 1963990); further: nearly all actives have a fitted effect of over 60% in size
Outline: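 IC50 and maximal efficacy derive from four-parameter logistic modelling of titration curves, with reads scaled between DMSO-only wells (0%) and doxorubicin hydrochloride (100% inhibition). Compounds spanned up to 46 uM over 48 h.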

[11] = Quantitative highthroughput screen to assess conditional lethalithy of P12 Ichikawa cells grown in Human Plasma-Like Medium with dialyzed fetal bovine serum (HPLM+ds) (AID 1963879); conditions: Potency: viability; further: nearly all actives have a fitted effect of over 35% in size
Outline: as §1
Potency means the concentration at half of the fitted maximal effect.

Row | Structure (SMILES) | Potency [1] | Potency [2] | Potency [3] | Potency [4] | Potency [5] | Potency [6] | Potency [7] | Potency [8] | activity (max response) [9] | Potency [10] | Potency [9] | activity change, negative = viability loss [10] | Potency [11]
1 | CC(=O)[C@]1(O)Cc2c(O)c3c(c(O)c2[C@@H](O[C@H]2C[C@H](N)[C@@H](O)[C@H](C)O2)C1)C(=O)c1ccccc1C3=O | 2.96 µM (active) | 3.72 µM (active) | 2.96 µM (active) | 1.48 µM (active) | 1.05 µM (active) | 0.833 µM (active) | 1.05 µM (active) |  |  |  |  |  | 
2 | CNC(=O)[C@H](CC1=CN=C2C=CCC=C12)NC(=O)[C@@H](CC(=O)NO)CC(C)C | 8.33 µM (active) | 8.33 µM (active) | 5.9 µM (active) |  | inactive | inactive | inactive |  |  |  |  |  | 
3 | CCN1CCN(C(=O)N[C@H](C(=O)N[C@@H]2C(=O)N3C(C(=O)O)=C(CSc4nnnn4C)CS[C@@H]23)c2ccc(O)cc2)C(=O)C1=O | inactive | inactive | inactive | inactive |  | inactive | inactive |  |  |  |  |  | 
4 | Oc1ccc(C2CNCCc3c2cc(O)c(O)c3Cl)cc1 (configuration not stated) | inactive | inactive | inactive |  | inactive | inactive | inactive | inactive | 2.44% and 14.8% | inactive |  |  | 
5 | CC(C)(C)COc1ccc(-n2cc(C(=O)O)cn2)cc1C#N | inactive | inactive | inactive | inactive | inactive |  | inactive | inactive | 0.955% | inactive |  |  | 
6 | O=C1NC(=O)C(=Cc2ccc3nccc(-c4ccncc4)c3c2)S1 | 2.64 µM (active) | 1.32 µM (active) | 0.662 µM (active) | 1.87 µM (active) | 0.935 µM (active) | 0.935 µM (active) | 0.833 µM (active) | 1.87 µM (active) |  |  |  |  | 
7 | Cc1cc(O)c2c(c1)C(=O)c1cc(O)cc(O)c1C2=O | inactive | inactive | inactive | inactive | inactive | inactive | inactive | inactive | -8.42% | inactive |  |  | 
8 | CC(C)(C)OC(=O)N[C@H]1CCCCCC=C[C@@H]2C[C@@]2(C(=O)NS(=O)(=O)C2CC2)NC(=O)[C@@H]2C[C@@H](OC(=O)N3Cc4cccc(F)c4C3)CN2C1=O | inactive | inactive | inactive | inactive | inactive |  | inactive | inactive | 8.79% | inactive |  |  | 
9 | Cc1ccc(-c2cc(C(F)(F)F)nn2-c2ccc(S(N)(=O)=O)cc2)cc1 | inactive | inactive | inactive | inactive | inactive | inactive | inactive | inactive | -6.62% | inactive | 23.1 µM (active) |  | 
10 | O=C1c2c(O)cc(O)cc2O[C@H](c2cc(O)c(O)c(O)c2)[C@H]1O | inactive | inactive | inactive |  | 3.72 µM (active) |  |  | inactive |  |  |  |  | 
11 | O=C1C(Cl)=C(NCCN2CCOCC2)C(=O)c2ncccc21 | 10.5 µM (active) | 9.35 µM (active) | 14.8 µM (active) | 20.9 µM (active) | 10.5 µM (active) | 4.69 µM (active) | 7.43 µM (active) | 23.5 µM (active) |  | 3.98 µM (active) |  |  | 
12 | CCN(CC)CCOc1ccc(Cc2ccccc2)cc1 | 10.5 µM (active) | inactive | 7.43 µM (active) |  |  | 4.18 µM (active) | 8.33 µM (active) | inactive | -24% |  |  |  | 
13 | C[C@H](NC(=O)c1sccc1OCc1ccc(Cl)cc1)c1ccccc1 | inactive | inactive | inactive | inactive |  |  |  | inactive |  | 28.2 µM (active) | 25.1 µM (active) |  | 
14 | CC(C)c1nc(CN(C)C(=O)N[C@H](C(=O)N[C@@H](Cc2ccccc2)C[C@H](O)[C@H](Cc2ccccc2)NC(=O)OCc2cncs2)C(C)C)cs1 | inactive | inactive | inactive | inactive | inactive | inactive | inactive | inactive |  |  |  |  | 
15 | Nc1ccn(C[C@@H](CO)OCP(=O)(O)O)c(=O)n1 | inactive | inactive | inactive |  | inactive |  | inactive | inactive | -11.5% |  |  | 1.71% [at 9.17 µM] | 
16 | O=C(N[C@H](CO)[C@H](O)c1ccc([N+](=O)[O-])cc1)C(Cl)Cl | inactive | inactive | inactive |  | inactive | inactive | inactive | 20.9 µM (active) |  | inactive |  |  | 
17 | COc1ccc(C(C)=O)c(O)c1 | 2.64 µM (active) | 2.96 µM (active) | 0.935 µM (active) |  |  | inactive | inactive | 8.33 µM (active) |  |  |  |  | 
18 | Cc1cncc2cccc(S(=O)(=O)N3CCCN(C(=O)CN)C[C@@H]3C)c12 | 5.9 µM (active) | 4.18 µM (active) |  | 6.62 µM (active) |  | 5.26 µM (active) | 4.18 µM (active) | 6.62 µM (active) | -18.3% | inactive |  |  | 5.26 µM (active)
